Screening data deposited in PubChem BioAssay by National Center for Advancing Translational Sciences (NCATS).
Most compounds without a hit are left out; they make up all but 19% or so of the library.
HT1080 IDH1KD tx – kills HT-1080 cells with IDH1 knockdown | HT-1080 IDH1 knockdown viability, ATP luminescence, 48 h | Potency, µM (doses to about 46.1 µM), actives largely listed as cytotoxic | 360,000 compounds, 2% hits | AID 686971
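Using the IDH1-knockdown HT-1080 line run in the same batch and compound series as the NT line, viability after 48 h at 37 °C was determined by CellTiter-Glo luminescence and expressed as % activity.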
TDP1 cell noCPT – qHTS for Inhibitors of human tyrosyl-DNA phosphodiesterase 1 (TDP1): qHTS in cells in absence of CPT; DT40 Tdp1-/- hTDP1 cells, no CPT, ATP luminescence, 48 h; 420,000 compounds, 15% hits; AID 686978, 2013; Potency, µM (titrated, usually from 46.2 µM), hits mostly inhibitors; note: nearly all actives have a fitted effect of over 55% in size
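Luminescent ATP content (CellTiter-Glo) served as the growth readout. Knockout chicken DT40 cells expressing human TDP1 were exposed to compounds without camptothecin for a minimum 48 hr at 37 °C.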
HT1080-NT tox – kills 2HG-producing HT-1080-NT fibrosarcoma cells. HT-1080-NT fibrosarcoma viability, CellTiter-Glo ATP luminescence, 48 h. Potency, µM (titrated, usually from 46.1 µM), most hits filed as cytotoxic. 360,000 compounds, 1.6% hits;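 note: NT is the 2HG producing partner of a matched IDH1 knockdown line; nearly all actives have a fitted effect of over 55% in size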
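Viability by CellTiter-Glo luminescence after 48 h compound exposure at 37C of HT-1080-NT cells (750/well, RPMI, 5% FBS). % activity scaled between DMSO wells and medium-only wells, then curve-fitted and categorized by curve class.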
IL-1B inflam inh – inflammasome signaling inhibition, IL-1 beta readout | THP-1 LPS/ATP IL-1B secretion, AlphaLISA, 16 h; hits give low values | activity change, % at 57.5 µM | 360,000 compounds, 4.7% hits | AID 743279; in the data active = activity change below about -50%; inconclusive = mostly about -30% to -49%
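THP-1 cells pretreated 1 hr with compounds (up to 57.5 uM final), then stimulated with LPS (250 ng/mL final) plus ATP (1.25 mM final); secreted IL-1B measured by AlphaLISA after 16 hr, decreased signal indicating inhibition.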
DT40 TDP1 CPT – DT40-hTDP1 cell growth loss with CPT; Potency, µM (highest dose often 46.2 µM), usual class: inhibitors; chicken DT40 Tdp1-/-;hTDP1 cells + 20 nM CPT, ATP luminescence, 48 h; 420,000 compounds, 12% hits; note: nearly all actives have a fitted effect of over 55% in size
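Chicken DT40 Tdp1-/- cells complemented with human TDP1, 400 cells/well, exposed to compounds plus 20 nM camptothecin for at least 48 h at 37 C; viability read as ATP content by CellTiter-Glo luminescence.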
Numbers stand for hits; – = inactive; ? = inconclusive; · = no result given; [ ] = dose if it differs, or a comment. Unless noted, calls come from the whole dose curve; as a rule, active = well fitted curve in the direction sought with a large enough effect; inconclusive = small, poorly fitted or top-dose-only effect, or another doubt; inactive = no such curve, though single readings can be large; an effect the other way counts as inactive or inconclusive.

SMILES | HT1080 IDH1KD tx | TDP1 cell noCPT | HT1080-NT tox | IL-1B inflam inh | DT40 TDP1 CPT
COc1cccc(-c2cc(NCc3ccc(OC)cc3OC)ncn2)c1 | · | 13µM | · | · | 10µM
CCOC(=O)c1c(C)[nH]c2cc(Br)c(OC)cc12 | – | – | – | – | –
CCN1CCN(c2ncnc3c2cnn3-c2ccc(C)c(Cl)c2)CC1 | · | – | · | · | –
CCOc1ccccc1/C=C/c1onc(C)c1S(=O)(=O)N1CCC(C(=O)N(CC)CC)CC1 | – | 16µM | – | – | 15µM
Cc1ccnc(N/N=C/c2ccccc2)n1 | – | – | – | – | –
Cc1ccc(CNC(=O)CSc2nc(=O)n3ccc(C)cc3n2)cc1 | – | – | – | – | –
COC(=O)c1cc(=O)nc2sc(-c3ccc(F)cc3)nn12 | – | ? | – | – | 23µM
CC(CNC(=O)c1ccccc1Cl)c1ccccc1 (stereo not drawn) | – | – | – | ? | –
COc1cc(/C=N/Nc2nc(C)cc(C)n2)ccc1OC(=O)c1ccco1 | – | – | – | – | –
Cc1c(N=C2SCC(=O)N2/N=C\c2ccc(Br)cc2)c(=O)n(-c2ccccc2)n1C | – | – | – | – | –
O=C(CSc1nnc(C2CCCCC2)o1)Nc1ccccc1Cl | – | ? | – | – | –
COc1cc2c(cc1OC)CN(CC(=O)Nc1ccc(C#N)cc1)CC2 | – | – | – | – | –
O=C(Nc1ccc(N2CCOCC2)cc1)c1cc2c(s1)CCCCC2 | 7.31µM | 20.6µM | – | -80.3 | 23.1µM
[O-]/[N+](=C\c1ccncc1)c1ccc(Br)cc1 | – | ? | – | – | 8.2µM
COc1cccc(NC(=O)C2CCN(S(=O)(=O)c3ccc4[nH]c(=O)ccc4c3)CC2)c1 | – | – | – | – | –
COC(=O)c1c(NC(C)=O)sc2c1CCN(Cc1ccccc1)C2 | – | – | – | – | –
O=C(O)c1ccc(/C=C/c2ccc3cccc(O)c3n2)cc1 | – | 18.4µM | – | – | –
O=[N+]([O-])c1ccc(N/N=C/c2cccc(O)c2O)cc1 | ? | 15µM | ? | ? | ?
Cc1cccc2c1N(Cc1ccccc1OCCC(C)C)C(=O)C2=O | · | 12µM | · | · | 15µM
CC1(Cc2ccc(Cl)cc2)C(=O)Nc2ccc(-c3ccc(F)c(Cl)c3)cc21 (stereo not drawn) | ? | ? | ? | – | ?
COc1cc2nc(N3CCOCC3)nc(NC3CC3)c2cc1OC | – | 13µM | – | · | 13µM
CC(=O)c1ccc(NC(=O)Cn2cnc(S(=O)(=O)N3CCC(C)CC3)c2)cc1 | – | – | – | – | ?
Cc1cccc(CCNC(=O)CN(c2ccc(C(C)C)cc2)S(=O)(=O)c2c(C)nn(C)c2C)c1 | · | 16µM | · | · | ?
Cc1cccc(N2C(=O)CC(Sc3ncn[nH]3)C2=O)c1 (stereo not drawn) | – | 1.8µM | – | – | 1.8µM
COc1ccc(CNC(=O)CN(C(=O)CCC(=O)Nc2nccs2)c2ccc3c(c2)OCO3)cc1 | ? | – | – | – | –
SMILES | HT1080 IDH1KD tx | TDP1 cell noCPT | HT1080-NT tox | IL-1B inflam inh | DT40 TDP1 CPT
Cc1cc(C)n(C(=O)c2cc3ccccc3c(=O)o2)n1 | – | – | – | – | –
N#CCSc1nnc(-c2sc3ccccc3c2Cl)o1 | ? | ? | ? | -93.5 | ?
CCc1c(C2(O)CCCCC2)[nH]c2cc(C(F)(F)F)ccc12 | ? | 13µM | ? | – | ?
COc1ccc(-c2cc(-c3n[nH]c(=S)n3-c3ccccc3OC)[nH]n2)cc1 | – | – | – | – | –
CC(C)c1ccc(S(=O)(=O)N2CCC(C(=O)NCc3ccco3)CC2)cc1 | – | – | – | – | –
CCOc1ccc(S(=O)(=O)N2CCCC(C(=O)N3CCN(c4ccccc4)CC3)C2)cc1 (stereo not drawn) | – | 20.6µM | – | – | 16.4µM
